Screens from PubChem BioAssay.
Integrin act MD – integrin-mediated muscular dystrophy alleviation activation. alpha7betagal myoblasts, beta-gal FDG fluorescence, 48 h. Potency, µM (highest dose often 38.3 µM), hits mostly activators. hit rate 0.064% among 350,000. AID 624291; further: nearly all actives have a fitted effect of over 60% in size
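alpha7betagal+/- myoblasts (passage 13, 250/well) treated 48 h at 37C with compounds at 1:260 dilution of DMSO stock. Lysed, then beta-galactosidase activity read as FDG fluorescence (ex 480/em 540) after 30 min, with pre-read for autofluorescence.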
Gal4-VP16 FLuc – Gal4-VP16 reporter inhibition counter-screen; AID 2546; Drosophila S2 Gal4-VP16 UAS-luciferase, luminescence, 20 h; hit rate 3.5% among 310,000; Potency, µM (titrated, usually from 53.6 µM), hits mostly inhibitors;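 further: Gal4-VP16 expression switched on by copper sulfate through the metallothionein promoter; nearly all actives have a fitted effect of over 50% in size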
RORg inh – ROR gamma (mouse) transcription inhibition; hit rate 5.4% among 310,000; P51450; Drosophila S2 Gal4-RORgamma UAS-luciferase reporter, 20 h; Potency, µM (series often up to 53.6 µM), usual class: inhibitors; AID 2551; further: nearly all actives have a fitted effect of over 60% in size
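Stable Schneider cell line, Gal4 DNA-binding domain fused to ROR gamma, UAS-luciferase. Cmpd 1 hr RT → CuSO4 700 uM final → 20 hr RT → luciferase reagent 10 min → luminescence.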
Giardia killer – kills Giardia lamblia; hit rate 0.15% among 340,000; activity change, % at 7.66 µM, hits read low; Giardia lamblia trophozoite viability; in the data active means activity change below about -80%; inconclusive means between about -30% and that limit;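 further: parasites exposed to compound for two days anaerobically before the ATP read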
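Killing of trophozoites was scored by loss of ATP luminescence after a 48 hrs anaerobic exposure to compounds at 37 deg C, using 100 cells per well.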
ERG Ets-DNA blk – blocks human ERG Ets domain binding to DNA | P11308 | fluorescence polarization, His-ERG Ets domain / labelled DNA | Potency, µM (doses to about 76.9 µM), usual class: inhibitors | hit rate 0.028% among 370,000; active means well fitted inhibition curve with a large enough effect in the polarisation, with a control signal flat; inconclusive means small, poorly fitted or top-dose-only effect, or effect the other way, or a change in a side signal; inactive means no such curve, though single readings can be large or run the other way; the % refers to the polarisation;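 further: polarization taken with two DNA probes labelled with fluorescein and Texas red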
Target sequence (P11308 whole entry, looked up, the tested form may be a part): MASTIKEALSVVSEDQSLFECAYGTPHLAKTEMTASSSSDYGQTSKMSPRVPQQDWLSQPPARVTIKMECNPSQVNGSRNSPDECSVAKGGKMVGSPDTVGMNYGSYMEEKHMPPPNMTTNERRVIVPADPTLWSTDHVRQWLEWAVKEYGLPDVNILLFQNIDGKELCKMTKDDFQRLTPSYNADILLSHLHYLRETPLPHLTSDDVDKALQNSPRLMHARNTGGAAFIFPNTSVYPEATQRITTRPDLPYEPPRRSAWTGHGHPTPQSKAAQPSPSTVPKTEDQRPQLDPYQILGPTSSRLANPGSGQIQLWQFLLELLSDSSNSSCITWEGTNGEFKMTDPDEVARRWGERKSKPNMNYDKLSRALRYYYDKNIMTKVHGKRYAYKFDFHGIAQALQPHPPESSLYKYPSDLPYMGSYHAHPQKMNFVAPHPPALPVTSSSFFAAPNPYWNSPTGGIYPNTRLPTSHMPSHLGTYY
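His-tagged ERG Ets domain (1 uM in the protein solution; 300mM KCl, 50mM Tris-HCl, 1mM EDTA, 1mM DTT, pH 7.5) received compound, then a probe mix of 5 nM fluorescein-DNA and 100nM Texas-615-DNA. Fluorescence polarization was read for both dyes.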
Of the large screens only hits and unclear results are named; the others gave an inactive call. The entries come from a sample that favours hits as a whole. Unless noted, the call rests on the fitted dose curve; in most records, active means well fitted curve in the direction sought with a large enough effect; inconclusive means small, poorly fitted or top-dose-only effect, or another doubt; inactive means no such curve, though single readings can be large; an effect the other way counts as inactive or inconclusive.

Fc1ccc2[nH]c3c(NCCN4CCOCC4)ncnc3c2c1	Gal4-VP16 FLuc 13µM, RORg inh inconclusive
O=C(NCC(c1ccco1)N1CCOCC1)c1c(F)cccc1F (centres undefined)	none (no result: Gal4-VP16 FLuc, RORg inh)
Cc1nc(CS(=O)(=O)c2ccc(Cl)cc2)cc(N2CCOCC2)n1	none
O=C(NC(=S)NCc1cccnc1)c1ccccc1[N+](=O)[O-]	none
O=C(/C=C/c1ccco1)Nc1ccccc1C(=O)O	Gal4-VP16 FLuc inconclusive, RORg inh inconclusive
NNc1nnc(-c2ccccc2)c(-c2ccccc2)n1	Gal4-VP16 FLuc inconclusive, RORg inh 11.2µM
O=C(N/N=C/c1cn(-c2ccccc2)nc1-c1cc2ccccc2o1)c1ccncc1	Gal4-VP16 FLuc 4.47µM, RORg inh 2.82µM
COc1ccc(-c2cc3ccccc3oc2=O)cc1NC(=O)c1ccc(Br)o1	Gal4-VP16 FLuc inconclusive, RORg inh inconclusive
CC(C)NC(=S)NN=C1CCC(c2ccccc2)CC1 (centres undefined)	Gal4-VP16 FLuc 11µM, RORg inh 5.6µM
Cc1c(Cl)cccc1N1C(=O)CC(N(O)c2ccccc2)C1=O (centres undefined)	none
CCc1nnc(NC(=O)c2ccc(S(=O)(=O)N(CCOC)CCOC)cc2)s1	none
COc1ccc(CNc2ncnc3c2[nH]c2cc(OC)c(OC)cc23)cc1	none
CCN(C(=O)CSc1nc2ccccc2n1Cc1ccc(C(=O)OC)cc1)c1ccccc1	none (no result: Integrin act MD, Gal4-VP16 FLuc, RORg inh, Giardia killer)
COc1ccccc1NNC(=O)c1cc(C(C)(C)C)nn1Cc1ccccc1	RORg inh inconclusive
Cc1ccc(C(=O)N/N=C\C2CC=CCC2)cc1[N+](=O)[O-] (centres undefined)	Gal4-VP16 FLuc inconclusive
CC(=O)NC(=S)Nc1cccc2ccc(C)nc12	Gal4-VP16 FLuc 13µM, RORg inh 2.8µM
CCC(C)Oc1cc(-c2ccnc(Nc3cccc(Cl)c3)n2)ccn1 (centres undefined)	none
CCOC(=O)N1CCC(=NNC(=O)c2ccc(O)cc2)CC1	Integrin act MD inconclusive, Gal4-VP16 FLuc inconclusive, RORg inh 8.91µM
Cc1nc2ccccc2n1CC(O)Cn1c(C(F)(F)F)nc2ccccc21 (centres undefined)	none
COc1cc(/C(C)=N\NC(N)=S)cc(OC)c1OC	Gal4-VP16 FLuc inconclusive, RORg inh 5.62µM (no result: ERG Ets-DNA blk)
COc1cc(C(=O)NC(=S)N(CCc2ccccc2)CCc2ccccc2)cc(OC)c1OC	Gal4-VP16 FLuc 0.794µM, RORg inh 0.398µM
COc1ccc(C(=O)Nc2ccccc2C(=O)N2CCOCC2)cc1Br	Giardia killer inconclusive
Cc1nc([N+](=O)[O-])c(Br)n1CC(=O)c1ccc(F)cc1	RORg inh 7.9µM
CCn1c(-c2cc(C3CC3)nc3ccccc23)n[nH]c1=S	RORg inh inconclusive
CCCCCCn1c2c(c(=N)c3c1CCC3)CCC2	Integrin act MD inconclusive, Gal4-VP16 FLuc 11µM, RORg inh 11µM
CCN(CC)CCn1c(NCc2nc3ccccc3n2Cc2ccccc2)nc2ccccc21	Gal4-VP16 FLuc inconclusive, RORg inh 11µM
COc1ccccc1-c1cc(C(F)(F)F)nc(S(=O)(=O)CCCC(=O)N2CCOCC2)n1	Gal4-VP16 FLuc 7.08µM, RORg inh 5.62µM
Cc1ccc(NC(=S)NCC2CCN(C(C)c3ccccc3)C2)cc1 (centres undefined)	Gal4-VP16 FLuc inconclusive, RORg inh inconclusive
Cc1ccc(CSCc2nc3ccccc3[nH]2)cc1	none
COc1ccc(C(=O)NC(=S)Nc2ccc(N3CCOCC3)cc2)cc1Cl	Gal4-VP16 FLuc 7.9µM, RORg inh 4.5µM
COc1ccc(C(=O)OCC(=O)Nc2nnc(-c3ccccc3)o2)cc1	Gal4-VP16 FLuc 5µM, RORg inh 4µM
COc1ccc(NC(=O)CCS(=O)(=O)c2nc(-c3ccc4c(c3)OCO4)cc(C(F)(F)F)n2)cc1	none (no result: Integrin act MD, Gal4-VP16 FLuc, RORg inh, Giardia killer)
CC(=O)Nc1sc2c(c1C#N)CCCCC2	RORg inh inconclusive
CCOC(=O)C1CCN(C(=S)Nc2cc(C)ccc2C)CC1	Gal4-VP16 FLuc inconclusive, RORg inh 18µM
CC(C)(C)OC(=O)N1CCC(NC(=O)c2nc[nH]c2C(=O)N2CCc3ccccc3C2)CC1	none (no result: Gal4-VP16 FLuc, RORg inh)
CCc1cc2ccc(OC)cc2nc1SCC(=O)NNC(=O)c1ccco1	RORg inh 18µM
COC(=O)c1ccc(C)c(NC(=S)NCc2ccc(Cl)cc2)c1	Gal4-VP16 FLuc 14µM, RORg inh 8.9µM (no result: ERG Ets-DNA blk)
CC(C)c1ccc(/C=C/C(=O)NC(=S)NN2CCOCC2)cc1	Gal4-VP16 FLuc 4.5µM, RORg inh 4µM
Cc1ccc(S(=O)(=O)N(C)c2nc3ccccc3[nH]c2=S)cc1	RORg inh 4.47µM
COc1ccc(OC)c(NS(=O)(=O)c2ccc(Br)s2)c1	none (no result: Integrin act MD, Giardia killer)
